Avidin fluor: avidin bead compound fluorescence profile | Avidin beads, compound fluorescence 488/530 nm, flow cytometry; hits give high values | fluorescence (KMESF) at 10 µM | actives 0.38% (n = 220,000); in the data active = fluorescence above about 47
GSH fluor: compound fluoresces at 488/530 nm on GSH beads; GSH beads flow cytometry, compound fluorescence 488/530 nm; hits give high values; fluorescence (KMESF) at 10 µM; actives 0.25% (n = 190,000); in the data active = fluorescence above about 89;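 note: glutathione beads carrying GST-tagged Bcl family fusion proteins plus one bare bead set; values are compound well signal with DMSO vehicle wells as background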
RGS7-Gao: human RGS7-Galphao interaction regulation. binding response (% of control), % at 10 µM. AID 1439. Multiplexed bead flow cytometry, RGS7-Galphao binding; actives lie on both sides. P09471. actives 0.35% (n = 220,000); in the data active = binding response below about 49% or above about 150%; inconclusive = no clear call, values can overlap the other calls; inactive = in between;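 note: fluorescent Galphao held in activated GDP-AlF4 state binding bead-coupled RGS7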
Target sequence (P09471 whole entry, looked up): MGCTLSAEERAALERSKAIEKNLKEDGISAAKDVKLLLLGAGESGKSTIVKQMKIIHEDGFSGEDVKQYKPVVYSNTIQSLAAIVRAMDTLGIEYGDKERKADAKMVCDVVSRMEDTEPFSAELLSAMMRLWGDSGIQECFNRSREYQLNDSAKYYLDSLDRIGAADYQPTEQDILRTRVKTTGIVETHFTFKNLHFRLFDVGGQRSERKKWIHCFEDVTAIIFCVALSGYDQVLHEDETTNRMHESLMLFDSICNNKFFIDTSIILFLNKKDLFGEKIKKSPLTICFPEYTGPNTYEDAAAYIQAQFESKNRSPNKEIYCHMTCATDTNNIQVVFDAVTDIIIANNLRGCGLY
RGS8-Gao: regulators of human RGS8-Galphao interaction; multiplexed bead flow cytometry, RGS8-Galphao binding; actives lie on both sides; response (percent of control binding), % at 10 µM; P09471; actives 0.34% (n = 220,000); AID 1423; in the data active = response below about 60% or above about 140%; inactive = in between;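 note: Galphao activated as the GDP aluminium fluoride complex binding bead-coupled RGS8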
RGS4-Gao reg: human RGS4-Galphao interaction regulation. P09471. Multiplexed bead flow cytometry, RGS4-Galphao binding; actives lie on both sides. binding response (% of control), % at 10 µM. actives 0.33% (n = 220,000). AID 1415; in the data active = binding response below about 49% or above about 150%; inactive = in between;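 note: fluorescent Galphao activated with aluminum fluoride binding bead-coupled RGS4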
RGS16-Gao HTS: RGS16-Galphao interaction regulator (human); bead-based flow cytometry RGS16-Galphao binding, fluorescence; actives lie on both sides; binding response (% of control), % at 10 µM; actives 0.38% (n = 220,000);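 note: Galphao activated by GDP with aluminum fluoride before binding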
RGS-Gao: modulates binding between human RGS4 and Galphao. shares compounds with RGS16-Gao HTS. multiplexed bead flow cytometry, RGS–Galpha-o binding. RGS4–Galpha-o binding response, % at 10 µM. actives 99% (n = 1,600). AID 1504;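 note: fluorescently labeled Galpha-o bound to GDP with aluminium fluoride binding biotinylated RGS beads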
Biotin-avidin: counter-screen: compounds disrupting biotin binding to avidin beads. streptavidin beads, fluorescein-biotin binding, flow cytometry. AID 1783. shares compounds with RGS16-Gao HTS. 1,700 tested, under 10 active. inhibition, % at 10 µM;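 active = inhibition above 50%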;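 note: median green fluorescence of gated singlet beads compared with DMSO control wells; 0% = DMSO wells and 100% = complete loss of bead fluorescence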
RGS8-Gao confirm: confirmation of regulators of human RGS8-Galphao interaction; actives 3% (n = 1,700); AID 1836; shares compounds with RGS16-Gao HTS; binding response (% of control), % at 10 µM; bead-based flow cytometry RGS8-Galphao binding, fluorescence; actives lie on both sides; in the data active = binding response below about 72% or above about 130%; inactive = in between;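 note: Galphao activated as GDP AlF4 complex before binding bead RGS8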
RGS7-Gao single: RGS7-Galphao interaction regulation, single point confirmation. shares compounds with RGS16-Gao HTS. bead-based flow cytometry RGS7-Galphao binding; actives lie on both sides. response (percent of control binding), % at 10 µM. actives 7.8% (n = 1,700). AID 1837; in the data active = response below about 75% or above about 130%; inactive = in between;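 note: fluorescent Galphao activated with GDP and aluminum fluoride binding bead-coupled RGS7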
RGS16-Gao conf: confirmation of regulators of human RGS16-Galphao interaction | shares compounds with RGS16-Gao HTS | bead-based flow cytometry, RGS16-Galphao binding; actives lie on both sides | actives 4% (n = 1,700) | response (% of control binding), % at 10 µM; in the data active = response below about 74% or above about 130%; inactive = in between;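 note: Galphao activated as the GDP aluminium fluoride complex binding bead-coupled RGS16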
RGS4-Gao confirm: RGS4-Galphao interaction regulation, single point confirmation | shares compounds with RGS16-Gao HTS | RGS4-Galphao binding, multiplexed bead flow cytometry; actives lie on both sides | binding response (% of control), % at 10 µM | actives 4% (n = 1,700); in the data active = binding response below about 74% or above about 130%; inactive = in between
RGS19-Gao conf: RGS19-Galphao interaction regulation, single point confirmation; shares compounds with RGS16-Gao HTS; bead-based flow cytometry RGS19-Galphao binding; actives lie on both sides; response (percent of control binding), % at 10 µM; actives 5% (n = 1,700); AID 1841; in the data active = response below about 50% or above about 160%; inactive = in between;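 note: 100% = no compound control and 0% = blank background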
Target sequence (P09471 whole entry, looked up): as above
Target sequence (P49795 whole entry, looked up): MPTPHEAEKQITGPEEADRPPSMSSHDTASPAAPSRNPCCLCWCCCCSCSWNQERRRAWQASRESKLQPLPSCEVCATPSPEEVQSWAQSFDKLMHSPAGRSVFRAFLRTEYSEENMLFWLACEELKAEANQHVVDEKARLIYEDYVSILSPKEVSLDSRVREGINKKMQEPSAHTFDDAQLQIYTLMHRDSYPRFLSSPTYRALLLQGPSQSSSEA
* = called active by the depositor; i = inactive; ? = inconclusive; nt = no result shown; [ ] = dose if it differs, or a comment. Hits are enriched below; roughly 1.2% of the tested compounds scored in any of these assays. Unless noted, the rule behind the calls is not given here.

SMILES	Avidin fluor	GSH fluor	RGS7-Gao	RGS8-Gao	RGS4-Gao reg	RGS16-Gao HTS	RGS-Gao	Biotin-avidin	RGS8-Gao confirm	RGS7-Gao single	RGS16-Gao conf	RGS4-Gao confirm	RGS19-Gao conf
Cc1cccc(C(=O)NC2CC(C)(C)NC(C)(C)C2)c1	82*	14	172*[activator]	98	101	113	101*	1	92	93	92	92	84
Cc1ccc(C(C)C)cc1OCCCCN1CCCC1	13	8	99	102	102	107	nt	nt	nt	nt	nt	nt	nt
Nc1[nH]nc2nc(N3CCCC3)nc(-c3ccccc3)c12	3	33	96	100	98	102	nt	nt	nt	nt	nt	nt	nt
O=C(N[C@@H](Cc1ccc(O)cc1)C(=O)O)c1ccc(C(F)(F)F)cc1	6	19	152*[activator]	105	138	123	138*	0	97	98	99	101	106
O=C(c1ccncc1)N1N=C(C2CCCCC2)CC1(O)C(F)(F)F (centres undefined)	2	11	51	61	47*	15	nt	4	96	72*	89	83	78
COCCN1C(=O)c2ccccc2C(C(=O)NCCCN2CCCC2)C1c1c[nH]c2ccccc12 (centres undefined)	15	21	34*	42*	38*	32	nt	1	105	94	101	99	93
CC(C)(C)CC(=O)O/N=C(\N)c1ccncc1	9	17	?	102	101	102	nt	nt	nt	nt	nt	nt	nt
Cc1cc(C)c(C#N)c(N)n1	nt	11	nt	nt	nt	nt	nt	0	101	99	99	102	94
N#Cc1ccc(/C=N/N=C(N)N)cc1	112*	35	179*[activator]	115	220*[activator]	244*[activator]	nt	2	103	101	96	101	63
CC(C)=NOc1nc(N(C)C)nc(N(C)C)n1	11	10	108	130	108	208*[activator]	108*	-2	108	102	111	104	101
Cc1ccsc1C(=O)C1CCCN(Cc2cc(F)ccc2-n2cccn2)C1 (centres undefined)	2	14	107	105	106	104	nt	nt	nt	nt	nt	nt	nt
CC(=O)OCCCNc1cc(Sc2nc3ccccc3s2)c2nonc2c1[N+](=O)[O-]	-2	24	96	51*	83	8.5*	83*	0	78	78	82	96	26*
Cc1ccc(S(=O)(=O)NC(C)(C)CSc2ccccn2)cc1	1	9	92	64	87	13*	87*	-2	101	103	102	102	112
COc1ccc(N/N=C(/C(C)=O)N2CCCc3ccccc32)cc1	6	nt	?	98	95	92	nt	nt	nt	nt	nt	nt	nt
N#Cc1c(-c2ccccc2)nc2n1CCS2	10	12	92	100	98	98	nt	nt	nt	nt	nt	nt	nt
CSc1nc2ccc(NS(=O)(=O)c3ccc4c(c3)OCCO4)cc2s1	4	262*	103	92	103	65	nt	nt	nt	nt	nt	nt	nt
O=[N+]([O-])c1ccc(Cl)c(/C=N/Nc2nc(N3CCOCC3)nc(N3CCOCC3)n2)c1	354*	61	92	83	104	21	nt	nt	nt	nt	nt	nt	nt
CCc1c(C(=O)Nc2ccccc2)c(C)[nH]c(=S)c1C#N	6	8	102	69	99	-59*	99*	2	81	130*[activator]	79	100	84
CCN(C(=O)CSc1ccc2ccccc2n1)C1CCS(=O)(=O)C1 (centres undefined)	10	16	103	104	104	109	nt	nt	nt	nt	nt	nt	nt
CC(=O)Nc1nc2c(C)c(Cl)ccc2s1	7	nt	?	82	96	99	nt	2	104	102	110	101	99
O=C(NNC(=O)C1CCCO1)c1ccccc1Cl (centres undefined)	nt	17	nt	nt	nt	nt	nt	2	100	100	101	100	99
N#C/C(=C(/O)CSc1nnc(Cc2cccs2)n1C1CCCCC1)c1nc2ccccc2[nH]1	1	228*	46*	51*	33*	-53	nt	0	113	109	111	109	93
CC(=O)OC(C(=O)NCCN1CCOCC1)c1c(F)cccc1F (centres undefined)	8	19	105	100	100	100	nt	nt	nt	nt	nt	nt	nt
CCOC(=O)C1CCCN(c2c(N3CCN(c4cccc(Cl)c4)CC3)c(=O)c2=O)C1 (centres undefined)	0	17	18*	30*	29*	16*	nt	-1	104	101	102	101	94
COc1ccc(OC)c(S(=O)(=O)N2CCC(C(=O)NCCc3ccc(OC)c(OC)c3)CC2)c1	nt	17	nt	nt	nt	nt	nt	2	102	103	106	102	117
SMILES	Avidin fluor	GSH fluor	RGS7-Gao	RGS8-Gao	RGS4-Gao reg	RGS16-Gao HTS	RGS-Gao	Biotin-avidin	RGS8-Gao confirm	RGS7-Gao single	RGS16-Gao conf	RGS4-Gao confirm	RGS19-Gao conf
Cc1ccc(S(=O)(=O)N(C)C)cc1NC(=O)c1ccncc1	11	15	102	99	103	101	nt	nt	nt	nt	nt	nt	nt
COc1cc(OC)c(N(C)S(=O)(=O)c2cccc(C(=O)OCC(=O)c3c[nH]c4ccccc34)c2)cc1Cl	1	13	92	75	89	24*	89*	0	111	114	112	109	130
CCN(CC)CCn1c2ccccc2c2nc3ccc([N+](=O)[O-])cc3cc21	8	nt	?	95	94	92	nt	nt	nt	nt	nt	nt	nt
COCCN(C(=O)CSc1nnc(-c2ccccc2C)n1C)c1c(N)n(Cc2ccccc2)c(=O)[nH]c1=O	24	8	95	97	96	93	nt	nt	nt	nt	nt	nt	nt
Cc1cc(N2CCN(c3ccccc3)CC2)n2nnnc2n1	41	13	105	102	111	111	nt	nt	nt	nt	nt	nt	nt
Cc1n(-c2ccccc2)c2ccc(Cl)cc2[n+]1CCO	11	23	99	103	100	101	nt	nt	nt	nt	nt	nt	nt
CCOC(=O)c1cc(OCC(=O)NC(C)C(C)C)cc(C(=O)OCC)c1 (centres undefined)	-3	11	-9.7*	6.1*	-31*	-19*	nt	-2	95	98	95	95	99
